The values below come from PMC4336329 (PLoS ONE, 2015).

Molecules are shown by their SMILES. Out of some 310,000 compounds screened, about 14,000 (4.5%) showed an effect of 50% or more. The effect is printed as a negative number. This excerpt belongs to a sample that is enriched for strong results.
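Also: peak tail current of the secondary pulse compared with the same well before compound.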

In this test the target is human ether-à-go-go-related gene (hERG) potassium channel (human, UniProt Q12809). The test is described as follows: primary screen, population patch clamp on CHO cells stably expressing hERG; higher = less effect of the substance.
human ether-à-go-go-related gene (hERG) potassium channel, sequence (Q12809 whole entry, looked up): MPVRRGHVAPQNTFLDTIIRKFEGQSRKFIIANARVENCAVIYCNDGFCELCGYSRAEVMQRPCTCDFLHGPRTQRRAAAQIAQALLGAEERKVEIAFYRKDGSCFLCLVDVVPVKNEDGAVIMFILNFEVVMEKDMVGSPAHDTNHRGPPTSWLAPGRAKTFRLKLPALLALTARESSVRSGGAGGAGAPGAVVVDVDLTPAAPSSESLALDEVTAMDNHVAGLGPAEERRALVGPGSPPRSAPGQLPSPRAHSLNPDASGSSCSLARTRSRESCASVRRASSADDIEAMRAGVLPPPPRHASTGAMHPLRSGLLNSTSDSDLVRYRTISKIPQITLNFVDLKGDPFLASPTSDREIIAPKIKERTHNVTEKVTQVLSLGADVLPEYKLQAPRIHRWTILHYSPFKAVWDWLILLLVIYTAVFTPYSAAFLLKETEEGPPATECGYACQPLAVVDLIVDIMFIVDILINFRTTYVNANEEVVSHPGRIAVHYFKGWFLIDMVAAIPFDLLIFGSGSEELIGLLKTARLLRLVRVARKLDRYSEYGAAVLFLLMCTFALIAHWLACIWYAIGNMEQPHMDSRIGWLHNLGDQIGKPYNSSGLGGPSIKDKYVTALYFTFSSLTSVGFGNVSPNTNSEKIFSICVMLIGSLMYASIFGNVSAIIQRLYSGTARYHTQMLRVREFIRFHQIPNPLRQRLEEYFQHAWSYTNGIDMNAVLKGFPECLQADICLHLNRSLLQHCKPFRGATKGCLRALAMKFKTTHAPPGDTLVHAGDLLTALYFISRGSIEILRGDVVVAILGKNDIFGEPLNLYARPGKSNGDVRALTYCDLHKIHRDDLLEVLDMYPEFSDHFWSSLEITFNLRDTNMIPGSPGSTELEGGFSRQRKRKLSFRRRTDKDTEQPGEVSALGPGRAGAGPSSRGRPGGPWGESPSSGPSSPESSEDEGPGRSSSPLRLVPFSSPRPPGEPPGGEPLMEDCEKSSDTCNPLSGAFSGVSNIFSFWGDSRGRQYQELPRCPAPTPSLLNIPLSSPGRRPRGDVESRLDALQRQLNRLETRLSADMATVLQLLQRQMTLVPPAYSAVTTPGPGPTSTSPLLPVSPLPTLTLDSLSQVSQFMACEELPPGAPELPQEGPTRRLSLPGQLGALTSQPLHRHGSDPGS
`O=[N+]([O-])c1ccccc1/C=N/NC1=NCCN1`: the “hERG current change (%, negative = inhibition) at 10uM” value is given as 7.6%. Turning to `CN(CC(=O)Nc1cccc2ccccc12)c1ccc(S(=O)(=O)N2CCOCC2)cn1`, the “hERG current change (%, negative = inhibition) at 10uM” value came out at 11.8%. The result for `CCn1cc(C2C(C(=O)Nc3cc(C)ccn3)=C(C)NC3=C2C(=O)CC(C)(C)C3)c(C)n1` (stereo not drawn) reads 11.3%; that for `CCOCCOC(=O)c1[nH]c2c(c1C)C(=O)CC(c1ccccc1)C2` (stereo not drawn), 7.35%. The result for `c1ccc(N2CCN(c3nnc(Cc4cccnc4)c4ccccc34)CC2)nc1` reads -50.1%; that for `COc1ccc(O)c(CN2CCCC(C(=O)c3sccc3C)C2)c1` (stereo not drawn), 9.89%. As for `COc1cc2cc(CN(CCCN3CCOCC3)Cc3nnnn3Cc3ccccc3)c(=O)[nH]c2cc1OC`, the “hERG current change (%, negative = inhibition) at 10uM” value is reported as -20.2%.

For `O=C(COC(=O)C1CCCC1)Nc1ncc(Cl)cc1Cl`, the “hERG current change (%, negative = inhibition) at 10uM” value is reported as 5.91%. For `COc1cc(OC)cc(C(=O)NC2CCN(CCCOc3ccccc3)CC2)c1` the value was -70.2%. For `CC1CCCC(C)N1CCCNC(=O)C1CCCN(c2ncnc3c2nc2n3CCCCC2)C1` (stereo not drawn) the value was 8.21%.

For `Cc1cccc(Nc2nc(N)nc(CN3CCC(C(N)=O)CC3)n2)c1C`, the “hERG current change (%, negative = inhibition) at 10uM” value is given as 17.5%. The result for `CC(C)C1N(C(=O)CN2CCCC2)CCN1S(=O)(=O)c1ccccc1` (stereo not drawn) reads 11%; that for `CCOC(=O)c1c(CN2CCN(C)CC2)n(C)c2cc(Br)c(OC)cc12`, -50.4%; that for `CCOc1ccc(-c2nc(CN3CCCCC3CCn3cccn3)c(C)o2)cc1` (stereo not drawn), -71.5%.

For `N#CC(Cc1ccccc1OC(F)F)c1nc2ccccc2[nH]1` (stereo not drawn), the “hERG current change (%, negative = inhibition) at 10uM” value is -16.2%. With `COCC(C)N1CCC(Oc2cccc(C(=O)NCCc3ccccc3)c2)CC1` (stereo not drawn), the “hERG current change (%, negative = inhibition) at 10uM” value is -66.3%. For `CCCCn1c(O)c(C(CC)=NCCCn2ccnc2)c(=O)[nH]c1=O`, the “hERG current change (%, negative = inhibition) at 10uM” value was -43.3%. On to `O=C(c1ccc(Cl)cc1)C(CN1CCCC1)c1ccccc1` (stereo not drawn), for which the “hERG current change (%, negative = inhibition) at 10uM” value turned out to be -10.3%.

In the case of `Cc1cc(C)cc(N2C(=O)CC(N(C(=O)c3ccco3)c3cc(C)cc(C)c3)C2=O)c1` (stereo not drawn), the “hERG current change (%, negative = inhibition) at 10uM” value is listed as 12.8%.

As for `O=C(Nc1cc(Oc2ccc(Cl)cc2)cc([N+](=O)[O-])c1)c1ccco1`, the “hERG current change (%, negative = inhibition) at 10uM” value is 15%.

`CN(C)Cc1c(C(=O)N/N=C/C=C/c2ccccc2)nnn1-c1nonc1N`: the “hERG current change (%, negative = inhibition) at 10uM” value is -24.9%. The result for `CC(C)COc1ccc(C(=O)OCC(=O)N(C)CC(=O)Nc2ccc(F)cc2)cc1` reads 6.57%. For `Cc1ccc(S(=O)(=O)N2CCN(C(=O)c3cc(S(=O)(=O)N(C)C)ccc3N3CCCC3)CC2)cc1` the value was -11.1%; for `O=C(CN1C(=O)c2cccc3cccc(c23)C1=O)N1CCCCC1`, 0.0571%.
